Bioassay records as filed in PubChem.
This is a sample that favours compounds with a hit; in the whole collection about 2.3% have one here.
ABHD5-PLIN5 inh: inhibitors of human ABHD5-perilipin-5 interaction; inhibition, % at 4 µM; hit rate 0.78% among 360,000; Split G. princeps luciferase complementation, luminescence, 4 h; Q00G26+Q8WTS1; AID 602281;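 active = inhibition above the mean inhibition across every tested compound plus 3 SD, cut at about 22% in these data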;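 also: 0% = DMSO only wells and the 100% control is not disclosed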
Exocytosis inh: lytic granule exocytosis inhibition. TALL-104 LAMP-1 surface exposure, flow cytometry; cells stimulated with thapsigargin and PMA. inhibition, % at 10 µM. hit rate 0.66% among 360,000;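 active = inhibition above about 55%, limit read from the data; inconclusive = no clear call, values can overlap the other calls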
NTR1 agonist: NTR1 (human) agonism; P30989; NTR1-U2OS beta-arrestin-GFP spot imaging, agonist mode; activation, % at 20 µM; hit rate 0.17% among 330,000; AID 493036;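 active = activation at or above 40% of the spot to cytoplasm intensity ratio, with at least 20 cells analyzed; inconclusive = wells under 20 cells, flagged as cytotoxic or low count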;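 also: 0% = DMSO without peptide and 100% = 100 nM NTR1 peptide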
Target sequence (P30989 whole entry, looked up): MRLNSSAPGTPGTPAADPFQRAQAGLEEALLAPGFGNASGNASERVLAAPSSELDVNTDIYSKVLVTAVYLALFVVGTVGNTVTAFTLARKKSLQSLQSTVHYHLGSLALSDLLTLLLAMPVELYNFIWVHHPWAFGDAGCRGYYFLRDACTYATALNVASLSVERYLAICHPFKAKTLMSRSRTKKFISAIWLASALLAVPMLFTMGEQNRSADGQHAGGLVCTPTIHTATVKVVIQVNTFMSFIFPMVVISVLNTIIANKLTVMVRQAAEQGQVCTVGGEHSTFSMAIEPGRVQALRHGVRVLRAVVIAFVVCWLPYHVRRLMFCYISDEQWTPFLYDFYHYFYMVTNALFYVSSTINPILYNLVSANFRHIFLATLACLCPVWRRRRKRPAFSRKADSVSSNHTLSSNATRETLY
B2AR ag: activates human beta-2 adrenergic receptor causing internalization | P07550 | AID 504454 | hit rate 0.43% among 340,000 | Am2.2-beta2AR cells, FAP receptor internalization, flow cytometry | response, % (no concentration beside the values);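 active = response above a set limit, near 3 SD of response in nonfluorescent compounds, cut at about 42% in these data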
HTR2A ag: activates the mouse 5-HT2A serotonin receptor; CHO-K1 mHTR2A beta-arrestin complementation, luminescence; percent of 30 µM serotonin response; activation, % at 7.6 µM; hit rate 0.66% among 360,000; AID 624169;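 active = activation above a run cutoff, the mean activation of all tested compounds plus 3 SD, cut at about 14% in these data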;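 also: 0% = plate median of compound wells and 100% = 30 µM serotonin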
OPRM1 ag: counter-screen for mouse HTR2A agonists: human mu opioid receptor agonists; shares compounds with HTR2A ag; U2OS OPRM1 beta-arrestin PathHunter, luminescence; DMSO 0%, DAMGO 9.3 µM 100%; activation, % at 9.3 µM; hit rate 5.3% among 2,300; AID 624380;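 active = mean activation above the mean of DMSO-only wells plus 3 SD, cut at about 0.5% in these data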
m5-HT2A ag conf: confirmation of mouse HTR2A serotonin receptor agonists | shares compounds with HTR2A ag | CHO-K1 PathHunter beta-arrestin recruitment, luminescence; DMSO 0%, 30 µM serotonin 100% | activation, % at 7.6 µM | hit rate 19% among 2,300 | AID 624381;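 active = mean activation across triplicates above the hit threshold derived in the original primary screen, cut at about 15% in these data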
Starred values were filed as active, the others as inactive; ? = inconclusive; . = no result given.

SMILES	ABHD5-PLIN5 inh	Exocytosis inh	NTR1 agonist	B2AR ag	HTR2A ag	OPRM1 ag	m5-HT2A ag conf
FC(F)(F)Oc1ccc(NC2=NCCCS2)cc1	0	-10	-1	-2	15*	-1	-1
CCCN1CCC[C@@H]2Cc3nc(N)ncc3C[C@H]21	.	.	1	.	.	.	.
COc1ccc(-n2nnnc2C(c2cccc3ccccc23)N2CCC3(CC2)C(=O)NCN3c2ccccc2)cc1 (stereo not given)	7	-1	.	.	4	.	.
NC(=O)Nc1ccc(C(=O)OCC(=O)Nc2ccc(Cl)cc2C(=O)c2ccccc2)cc1	-6	?	8	-5	2	.	.
C[C@@H](N)Cc1cnc[nH]1	-1	-2	-1	3	15*	-1	-2
O=c1[nH]c2ccccc2n1C1CCN(C(c2cccs2)c2nnnn2-c2ccc3c(c2)OCCO3)CC1 (stereo not given)	11	-1	.	.	14*	.	17*
COc1ccc(C(=O)C2CCCN(CC3CCCCC3)C2)cc1OC (stereo not given)	4	-2	.	.	-8	.	.
COc1ccc(N2C(=O)/C(=C/c3ccc(C)o3)C(=O)NC2=S)c(OC)c1	5	5	2	3	23*	-1	-4
CCCNC(=O)N1CCC2(CC1)OCCO2	-3	3	2	-2	-2	.	.
CN1CCC(c2c[nH]c3ccc(O)cc23)CC1	-1	6	.	2	50*	0	32*
Cc1ccc(C2NC(=S)NC(c3ccc(C)cc3)C23C(=O)NC(=O)NC3=O)cc1 (stereo not given)	-3	0	2	-3	5	.	.
CCCN1CCC[C@H](c2cccc(O)c2)C1	7	-4	1	0	38*	-1	122*
COc1ccc(CCNCc2sccc2C)cc1	-6	-2	1	-4	25*	0	9
COC(=O)C1=C(c2ccc3ccccc3c2)C[C@@H]2CC[C@H]1N2C(=O)NCCNC(C)=O	2	-3	-1	-2	-8	.	.
COc1cc(/C=C2\C(=O)NC(=O)N(c3ccccc3)C2=O)cc(OC)c1OC	18	5	-1	0	15*	0	-2
CCC(C)c1cnc(CC(C)C)c(=O)n1O (stereo not given)	1	6	.	.	-6	.	.
O=c1[nH]c2ccccc2n1C1CCN(Cc2ccc(-c3[nH]c4cc5ncnc5cc4nc3-c3ccccc3)cc2)CC1	1	2	.	.	-2	.	.
CCCN(CCC)[C@@H]1CCc2cccc(O)c2C1	4	-1	0	2	58*	0.8*	126*
CNS(=O)(=O)c1ccc(N=Cc2c(O)n(-c3cccc(C)c3)c(=O)[nH]c2=O)cc1	17	-4	1	-1	-2	.	.
O=C(C(Cc1ccccc1)NS(=O)(=O)c1ccc(F)cc1)N1CCC2(CC1)OCCO2 (stereo not given)	-1	-2	0	2	17*	-1	1
Cc1ccc(S(=O)(=O)Oc2ccccc2C=C2C(=O)NC(=O)NC2=O)cc1	21	10	.	.	-9	.	.
O=c1[nH]c2ccccc2n1C1CCN(C(c2ccccc2OC(F)(F)F)c2nnnn2-c2ccc3c(c2)OCCO3)CC1 (stereo not given)	18	10	.	.	15*	.	11
c1coc(CN2Cc3ccccc3-n3nncc3C2)c1	11	-2	.	.	18*	-1	-2
COc1ccc(CN2Cc3cnnn3-c3ccccc3C2c2ccccc2)cc1 (stereo not given)	6	16	.	20	1	.	.
CCCN1CCC[C@@H](c2cccc(O)c2)C1	3	-4	-2	-10	23*	0	64*
CSCCC(c1nnnn1-c1ccc2c(c1)OCCO2)N1CCC(n2c(=O)[nH]c3ccccc32)CC1 (stereo not given)	7	-3	.	.	6	.	.
CCC1(CC)C(=O)C=CNC1=O	-7	-5	0	-5	40*	-1	-4
O=C1NC(=O)C(=Cc2ccccc2[N+](=O)[O-])C(=O)N1	0	-7	.	2	1	.	.
CCCN1CCC[C@@H]2Cc3[nH]ncc3C[C@H]21	4	3	2	-7	42*	-1	171*
